Reference: PubChem BioAssay (NCATS)
Values joined by “and” are separate entries in the source; they are usually repeats but may differ in a detail not shown here. Equal values may be shown once. Records with an inconclusive call do not appear. Active and inactive are the calls of the source. Unless noted, the call rests on the fitted dose curve; in most records, active means well fitted curve in the direction sought with a large enough effect; inconclusive means small, poorly fitted or top-dose-only effect, or another doubt; inactive means no such curve, though single readings can be large; an effect the other way counts as inactive or inconclusive.

How the values were obtained:
[1] = target: Cytochrome P450 2C9 (Homo sapiens) (UniProt P11712); assay: Cytochrome P450 family 2 subfamily C member 9 (CYP2C9) small molecule antagonists: luciferase biochemical (cell-free) qHTS assay (AID 1645842; active means well fitted curve in the direction sought with a large enough effect in the repeat runs; an effect the other way counts as inactive or inconclusive; further: nearly all actives have a fitted effect of over 55% in size; on activity change, negative = inhibition: on the % scale 0 is the no-effect control and ±100 the full control effect)
Chain of Cytochrome P450 2C9 (Homo sapiens) (P11712 whole entry, looked up): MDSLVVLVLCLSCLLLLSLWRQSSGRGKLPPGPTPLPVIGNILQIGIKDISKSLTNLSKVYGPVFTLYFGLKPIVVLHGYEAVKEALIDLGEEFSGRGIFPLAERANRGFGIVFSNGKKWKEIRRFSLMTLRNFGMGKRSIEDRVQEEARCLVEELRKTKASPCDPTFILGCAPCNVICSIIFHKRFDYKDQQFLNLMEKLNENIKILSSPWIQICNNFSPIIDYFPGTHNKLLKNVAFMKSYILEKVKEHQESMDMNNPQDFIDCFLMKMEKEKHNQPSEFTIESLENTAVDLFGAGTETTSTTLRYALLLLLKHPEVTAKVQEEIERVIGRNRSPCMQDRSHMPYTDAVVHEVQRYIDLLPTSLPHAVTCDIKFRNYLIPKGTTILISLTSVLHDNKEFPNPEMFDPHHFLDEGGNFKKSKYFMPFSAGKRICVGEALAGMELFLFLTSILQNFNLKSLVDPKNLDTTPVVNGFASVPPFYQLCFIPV
How it was run: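 Luminescence, after 20 min with luciferin detection reagent, reflected CYP2C9 turnover during a 1 h NADPH-driven reaction at 37C. Enzyme-substrate mix contained 0.4% bovine serum albumin and was preincubated with compound 10 min at room temperature.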

[2] = Primary qHTS for inhibitors of nuclear receptor binding SET domain protein 2 (NSD2) in an isogenic RCH-ACV NSD2 p.E1099K mutant (9B) (AID 1645876); further: nearly all actives have a fitted effect of over 70% in size
[3] = Primary qHTS for inhibitors of nuclear receptor binding SET domain protein 2 (NSD2) in an RCH-ACV wild type WT cells (2C) (AID 1645877); further: nearly all actives have a fitted effect of over 70% in size
[4] = target: Catechol O-methyltransferase (Homo sapiens) (UniProt P21964); assay: Confirmatory Screen for Target Class Profiling of Small Molecule Inhibitors of Methyltransferases (AID 1745852; calls by dose curve; on activity change, negative = inhibition: on the % scale 0 is the no-effect control and ±100 the full control effect); details: MTase-Glo luminescence, SAH detection, recombinant enzyme; measured here: COMT max response; stronger effect = lower value
Chain of Catechol O-methyltransferase (Homo sapiens) (P21964 whole entry, looked up): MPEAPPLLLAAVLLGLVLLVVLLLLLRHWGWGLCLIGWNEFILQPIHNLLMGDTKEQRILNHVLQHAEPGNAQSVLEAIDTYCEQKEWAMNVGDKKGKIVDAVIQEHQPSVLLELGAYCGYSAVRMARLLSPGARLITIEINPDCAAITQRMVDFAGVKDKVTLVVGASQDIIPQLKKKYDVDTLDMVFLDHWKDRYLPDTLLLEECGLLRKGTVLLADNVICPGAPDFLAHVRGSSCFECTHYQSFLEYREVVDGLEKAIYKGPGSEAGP

[5] = target: Guanidinoacetate N-methyltransferase (Homo sapiens) (UniProt Q14353); assay: as above; details: activity change, negative = inhibition: at 57.3 µM (top of the series) unless noted
[6] = target: Nicotinamide N-methyltransferase (Homo sapiens) (UniProt P40261); assay: as above; details: MTase-Glo luminescence, SAH detection, recombinant enzyme; measured here: NNMT max response; stronger effect = lower value
Chain of Nicotinamide N-methyltransferase (Homo sapiens) (P40261 whole entry, looked up): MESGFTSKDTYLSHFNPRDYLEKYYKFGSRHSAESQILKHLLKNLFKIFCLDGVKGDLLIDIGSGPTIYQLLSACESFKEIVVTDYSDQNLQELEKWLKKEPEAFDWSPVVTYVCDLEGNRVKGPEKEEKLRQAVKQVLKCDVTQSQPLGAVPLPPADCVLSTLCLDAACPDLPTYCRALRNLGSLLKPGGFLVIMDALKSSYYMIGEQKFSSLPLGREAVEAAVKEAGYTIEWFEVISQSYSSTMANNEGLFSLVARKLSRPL

[7] = target: Phenylethanolamine N-methyltransferase (Homo sapiens) (UniProt P11086); assay: as above; details: MTase-Glo luminescence, SAH detection, recombinant enzyme; measured here: PNMT max response; stronger effect = lower value
Chain of Phenylethanolamine N-methyltransferase (Homo sapiens) (P11086 whole entry, looked up): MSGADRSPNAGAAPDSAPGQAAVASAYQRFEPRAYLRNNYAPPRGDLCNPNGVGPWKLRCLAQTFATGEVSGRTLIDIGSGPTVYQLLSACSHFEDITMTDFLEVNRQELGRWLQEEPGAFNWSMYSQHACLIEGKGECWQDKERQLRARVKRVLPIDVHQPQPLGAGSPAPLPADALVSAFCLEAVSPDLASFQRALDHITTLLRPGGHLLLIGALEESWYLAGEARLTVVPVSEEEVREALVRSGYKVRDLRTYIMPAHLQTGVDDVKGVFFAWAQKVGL
Potency means the concentration at half of the fitted maximal effect.

Cc1ccc(O)cc1Nc1ccnc(Nc2cccc(C(N)=O)c2)n1
Potency [1]: 1.9 µM (active)
Potency [2]: 4.59 µM (active)
Potency [3]: 4.09 µM (active)

Cn1nc(-c2ccc(C(F)(F)F)cc2)nc2c(=O)n(C)c(=O)nc1-2
Potency [1]: inactive
Potency [2]: 2.58 µM (active)
Potency [3]: 2.3 µM (active)

CNc1cccc(CCOc2ccc3c(c2)CN(CC(F)(F)F)C(=O)[C@H](CC(=O)O)C3)n1
Potency [1]: inactive
Potency [2]: inactive
Potency [3]: inactive

CC(C)c1ccccc1OC(=O)NCCc1ccc2ccccc2c1
Potency [1]: 0.952 µM (active)
Potency [2]: inactive
Potency [3]: inactive

O=C(Nc1ccc(C(O)(C(F)(F)F)C(F)(F)F)cc1)c1ccc(C(F)(F)F)cc1
Potency [1]: 10.7 µM (active)
Potency [2]: 5.78 µM (active)
Potency [3]: 5.78 µM (active)

Oc1cccc(C2NC(=S)Nc3cccc(F)c32)c1 (stereo unspecified)
Potency [1]: 15.1 µM (active)
Potency [2]: 3.65 µM (active)
Potency [3]: 4.09 µM (active)

CNC1CN(c2ccc3c(=O)c(C(=O)O)cn(-c4nccs4)c3n2)CC1OC (stereo unspecified)
activity change, negative = inhibition [1]: 4.23% [at 11.5 µM] (inactive)
Potency [2]: 0.0836 µM (active)
Potency [3]: 0.0297 µM (active)

COc1cc(CN(CCN)C(=O)c2cccs2)ccc1OCc1ccccc1
Potency [1]: 10.7 µM (active)
Potency [2]: 18.3 µM (active)
Potency [3]: 20.5 µM (active)

Cn1ncc(Cl)c1-c1cc(C(=O)N[C@H](CN)Cc2ccc(F)c(F)c2)sc1Cl
Potency [1]: 13.5 µM (active)
Potency [2]: 1.63 µM (active) and 1.05 µM (active)
Potency [3]: 2.05 µM (active) and 1.05 µM (active)

COc1ccc2c(NC(=O)Nc3cccc(C(F)(F)F)n3)ccnc2c1
Potency [1]: 3.01 µM (active)
Potency [2]: 4.09 µM (active)
Potency [3]: 3.25 µM (active)

Cc1ccccc1CN1CCn2c1nc1c(c2=O)CN(Cc2ccccc2)CC1
Potency [1]: 8.49 µM (active)
Potency [2]: inactive
Potency [3]: inactive

Cc1[nH]c(/C=C2\C(=O)Nc3ccc(F)cc32)c(C)c1C(=O)NCCN1CCCC1
Potency [1]: inactive
Potency [2]: 16.3 µM (active) and 7.23 µM (active)
Potency [3]: 11.5 µM (active) and 7.23 µM (active)

Cc1cc(C(C)Nc2ccccc2C(=O)O)c2nc(N3CCOCC3)cc(=O)n2c1 (stereo unspecified)
Potency [1]: 8.49 µM (active)
Potency [2]: 0.409 µM (active)
Potency [3]: 0.728 µM (active)

Nc1nc2c(c(N3CC[C@@H](N)C3)n1)CCCc1ccccc1-2
Potency [1]: inactive
Potency [2]: 20.5 µM (active)
Potency [3]: 18.3 µM (active)

COc1ccc(NC(=O)c2ccc(-c3ccc(-c4nnc(C)o4)cc3C)cc2)cc1N1CCN(C)CC1
Potency [1]: 19 µM (active)
Potency [2]: 20.5 µM (active)
Potency [3]: 10.3 µM (active)

COc1cc2c(cc1OC(C)C)[C@H](c1ccc(Cl)cc1)N(c1ccc(N(C)CC3CCC(N4CCN(C)C(=O)C4)CC3)cc1)C(=O)C2 (stereo partly specified)
Potency [1]: 6.74 µM (active)
Potency [2]: 1.83 µM (active) and 2.09 µM (active)
Potency [3]: 817 nM (active) and 1.18 µM (active)

Cc1c(NC(=O)OCC2COCCN2)cn2ncnc(Nc3ccc4c(cnn4Cc4cccc(F)c4)c3)c12 (stereo unspecified)
Potency [1]: 19 µM (active)
Potency [2]: 14.5 µM (active) and 18.6 µM (active)
Potency [3]: 16.3 µM (active) and 16.6 µM (active)

Cc1nc(C(=O)N2CCC[C@H]2Cc2nnc(-c3ccccc3)o2)c(-c2ccccc2F)s1
Potency [1]: 10.7 µM (active)
Potency [2]: inactive
Potency [3]: inactive

O=C(NC1(c2ccccc2)CC1)c1c(CN2CCC(N3CCCCC3)CC2)c(-c2cccc(C(F)(F)F)c2)nc2cc(Br)ccc12
Potency [1]: 23.9 µM (active)
Potency [2]: 12.9 µM (active)
Potency [3]: 10.3 µM (active)

N#Cc1ccc2ncnc(NCCc3ccccc3)c2c1
Potency [1]: 26.8 µM (active)
Potency [2]: 6.49 µM (active)
Potency [3]: 4.09 µM (active)

CCNC(=O)Nc1ccc(-c2nc3c(c(N4CCOCC4C)n2)CCN(C2COC2)C3)cc1 (stereo unspecified)
Potency [1]: 16.9 µM (active)
Potency [2]: 0.325 µM (active)
Potency [3]: 0.459 µM (active)

O=C(Nc1cccnc1)c1cc(-c2ccnc(F)c2)ccc1OCc1ccccc1
Potency [1]: 1.51 µM (active)
Potency [2]: inactive
Potency [3]: inactive

COc1cc(Br)c(S(=O)(=O)Nc2ccc(Cl)c(O[C@@H]3CCN(C)C3)c2)cc1OC
Potency [1]: 10.7 µM (active)
Potency [2]: 12.9 µM (active)
Potency [3]: 11.5 µM (active)

COc1ccc(Cl)c(Nc2ncnc3cc(OCC4CCN(C)CC4)c(OC)cc23)c1
Potency [1]: inactive
Potency [2]: 13.2 µM (active)
Potency [3]: 13.2 µM (active)

Nc1nccc(-c2c(-c3ccc(F)cc3)ncn2C2CCCCC2)n1
Potency [1]: 16.9 µM (active)
Potency [2]: 9.16 µM (active) and 11.8 µM (active)
Potency [3]: 14.5 µM (active) and 10.5 µM (active)

CCN(Cc1ccccc1)C(=O)Cn1c(=O)n(C)c2cnc(-c3ccccc3)nc21
Potency [1]: 19 µM (active)
Potency [2]: inactive
Potency [3]: inactive

NS(=O)(=O)Nc1ncnc(OCCOc2ncc(Br)cn2)c1-c1ccc(Br)cc1
Potency [1]: 4.77 µM (active)
Potency [2]: 16.3 µM (active)
Potency [3]: 11.5 µM (active)

CNc1ccc([N+](=O)[O-])c(Nc2ccc3[nH]ncc3c2)n1
Potency [1]: 0.756 µM (active)
Potency [2]: 7.28 µM (active)
Potency [3]: 7.28 µM (active)

C=CC(=O)N1CCC[C@@H](n2nc(-c3cccc(C(=O)Nc4ccc(C(C)C)c(C)c4)c3)c3c(N)ncnc32)C1
Potency [1]: 8.49 µM (active)
Potency [2]: 8.17 µM (active)
Potency [3]: 9.16 µM (active)

COCc1c(Cl)ccc2c1CC[C@H]2c1ncc[nH]1
Potency [1]: 21.3 µM (active)
Potency [2]: inactive
Potency [3]: inactive

COc1cc(NC(=O)c2cc(C3CC3)on2)c(OC)cc1Cl
Potency [1]: 10.7 µM (active)
Potency [2]: inactive
Potency [3]: inactive

CCOC(=O)N1c2ccc(C(F)(F)F)cc2C(N(Cc2cc(C(F)(F)F)cc(C(F)(F)F)c2)C(=O)OC)CC1CC (stereo unspecified)
Potency [1]: inactive
Potency [2]: inactive
Potency [3]: inactive

CC(=O)NCc1cccc(OC[C@@H](O)CNCCc2ccc(NS(=O)(=O)c3ccccc3)cc2)c1
Potency [1]: 0.674 µM (active)
Potency [2]: inactive
Potency [3]: inactive

O=C(NCc1cccs1)c1cc2nc(-c3ccco3)cc(C(F)(F)Cl)n2n1
Potency [1]: 0.301 µM (active)
Potency [2]: inactive
Potency [3]: inactive

OC1(CN2CCC(COc3noc4cccc(O[C@@H]5CCOC5)c34)CC2)CCOCC1
Potency [1]: 9.52 µM (active)
Potency [2]: inactive
Potency [3]: inactive

O=C(NCCCN1CCOCC1)c1cnn2c(-c3ccccc3)cc(-c3ccccc3)nc12
Potency [1]: 3.79 µM (active)
Potency [2]: inactive
Potency [3]: inactive

FC(F)(F)c1ccccc1-c1cc(C(F)(F)F)c2nc(C3=NOC4(CCCCC4)C3)[nH]c2c1
Potency [1]: inactive
Potency [2]: 18.3 µM (active)
Potency [3]: 14.5 µM (active)

Cn1c(=O)c2c(ncn2Cc2ccc(C(C)(C)C)cc2)n(C)c1=O
Potency [1]: 23.9 µM (active)
Potency [2]: 6.49 µM (active)
Potency [3]: 7.28 µM (active)

O=S(=O)(N[C@H]1CCCC[C@@H]1N1CCOCC1)c1ccc(Cl)cc1
Potency [1]: 5.35 µM (active)
Potency [2]: inactive
Potency [3]: inactive

CC(=O)N1CCN(CCOc2ccc(C3CCN(C4=Nn5c(nnc5C(F)(F)F)CC4)CC3)cc2)CC1
Potency [1]: 12 µM (active)
Potency [2]: 5.15 µM (active)
Potency [3]: 6.49 µM (active)

O=C(c1ccccn1)N(Cc1cccs1)C1(C(=O)NC2CCCCC2)CCCCC1
Potency [1]: 9.52 µM (active)
Potency [2]: inactive
Potency [3]: inactive

N#Cc1cc(CN2CCC(Nc3ncnc4sc(Cl)cc34)CC2)ccc1F
Potency [1]: inactive
Potency [2]: 14.5 µM (active)
Potency [3]: 20.5 µM (active)

CCC1C(=O)N(C)c2cnc(Nc3ccc(C(=O)NC4CCN(C)CC4)cc3OC)nc2N1C1CCCC1 (stereo unspecified)
Potency [1]: 2.13 µM (active)
Potency [2]: 0.0073 µM (active)
Potency [3]: 0.0082 µM (active)

CC(C)c1noc(C2CCN(c3ncnc(Nc4ccc(S(C)(=O)=O)cc4F)c3[N+](=O)[O-])CC2)n1
Potency [1]: inactive
Potency [2]: inactive
Potency [3]: inactive

Cc1ccc(NC(=O)C(C)C)cc1C1CCN(Cc2ccc(Oc3ccc(F)c(F)c3)cc2)CC1
Potency [1]: 9.52 µM (active)
Potency [2]: 12.9 µM (active)
Potency [3]: 9.16 µM (active)

Cc1cccc(N2CCN(C(=O)c3cc(S(=O)(=O)N(C)C)ccc3N3CCCC3)CC2)c1C
Potency [1]: 13.5 µM (active)
Potency [2]: inactive
Potency [3]: inactive

CNC(=O)[C@@H](c1ccccc1)N1CCc2cc(OC)c(OC)cc2[C@@H]1CCc1ccc(C(F)(F)F)cc1
Potency [1]: 6.74 µM (active)
Potency [2]: 23 µM (active)
Potency [3]: 16.3 µM (active)

CC(=O)c1ccc2c(c1)[C@H](NC(=O)c1ccc(F)c(Cl)c1)[C@H](O)C(C)(C)O2
Potency [1]: 2.68 µM (active)
Potency [2]: inactive
Potency [3]: inactive

Cc1csc2c(N[C@@H](C)CN3CCN(S(=O)(=O)c4ccc(Cl)c(Cl)c4)CC3)ncnc12
Potency [1]: 6.01 µM (active)
Potency [2]: 2.9 µM (active)
Potency [3]: 8.17 µM (active)

COC(=O)C(Cc1ccc(OCCn2c(=O)sc3cc(C(=O)c4ccccc4)ccc32)cc1)C(=O)OC
Potency [1]: 2.13 µM (active)
Potency [2]: inactive
Potency [3]: inactive

CCOc1ccc(CCNC(=O)c2cc3sc(Cl)cc3n2C)cc1OCC
Potency [1]: 2.39 µM (active)
Potency [2]: inactive
Potency [3]: inactive

CNS(=O)(=O)c1ccccc1Nc1nc(Nc2ccc(N3CCN(C)CC3)cc2OC)ncc1Br
Potency [1]: inactive
Potency [2]: 0.649 µM (active)
Potency [3]: 0.728 µM (active)

COC1CCN(c2cccc(-c3cc(NC(C)=O)nc(-n4nc(C)cc4C)n3)n2)CC1
Potency [1]: 10.7 µM (active)
Potency [2]: 20.5 µM (active)
Potency [3]: 16.3 µM (active)

CCN(CC)C(=O)c1ccc(Nc2nc(OCC3CCCCC3)c3[nH]cnc3n2)cc1
activity [4]: -18.1%
Potency [5]: 30.4 µM (active)
activity [6]: -75.3%
activity [7]: -18.4%

CC(C)(C)Sc1c(CC(C)(C)C(=O)O)n(Cc2ccc(Cl)cc2)c2ccc(OCc3ccc4ccccc4n3)cc12
activity [4]: 1.57%
Potency [5]: inactive
activity [6]: -17.1%
activity [7]: -5.18%

O=C(NCCCNc1nc(Nc2cccc(CN3CCOCC3)c2)ncc1C1CC1)C1CCC1
Potency [1]: 8.49 µM (active)
Potency [2]: 2.63 µM (active)
Potency [3]: 1.18 µM (active)
activity [4]: -3.13%
activity change, negative = inhibition [5]: 0%
activity [6]: -11.4%
activity [7]: -23.2%

CC(C)(C[C@@](O)(Cc1cc2ccncc2[nH]1)C(F)(F)F)c1cc(F)ccc1O
Potency [1]: 0.301 µM (active)
Potency [2]: 10.3 µM (active)
Potency [3]: 0.163 µM (active)
activity [4]: 1.72%
activity change, negative = inhibition [5]: 0%
activity [6]: -1.53%
activity [7]: -1.87%
